The target in this assay is Genome polyprotein (Dengue virus type 2 (strain 16681-PDK53)) (UniProt P29991). Put plainly: Dengue-2 NS5 methyltransferase inhibitors, primary screen, biochemical, confirmation dose response (AID 588689). As to conditions: Dengue-2 NS5 methyltransferase capping enzyme assay, at 25 µM, stronger effect = higher value.
Setting [1] is: measured here: pilot screen replicate inhibition.

This passage reports inhibition results from PubChem BioAssay AID588689 (Southern Research Specialized Biocontainment Screening …, 2011).

SMILES strings stand for the structures. Among all 340,000 compounds or so, about 1,000 (0.29%) were called active. Rule as the data show it: inconclusive = inhibition above about 29% without an active follow-up result; inactive = below that. The list is a sample of the results. Entries with a potency or affinity are not part of this list.

What is called inhibition is the change of the read-out against control, counted positive when it falls. Take `COc1ccccc1N1CCN(CC(=O)Nc2ccc(CN3CCCCC3)cc2)CC1`: the inhibition was -7.05% (inactive).

For `CC1=C(C#N)C(c2ccc(O)cc2)C2=C(CCCC2=O)N1` (stereo not drawn), the inhibition was 0% (inactive).

For the compound `COc1ccc2cc(C3(C)NC(=O)N(CC(=O)NCCC4=CCCCC4)C3=O)ccc2c1` (stereo not drawn), the inhibition is -6.89% (inactive). Further, the inhibition under setting [1] was -2.13%.

Consider `Cc1cc(C)cc(NC(=S)NC2CC3CCCC(C2)N3C2CC2)c1` (stereo not drawn), for which the inhibition is -10.8% (inactive).

Consider `Cc1cc(C(F)(F)F)nn1CC(=O)N1CCOCC1`, for which the inhibition is -2.05% (inactive).

As to `Cc1cccc(NC(=O)CN2C(=O)/C(=C3\SC(=S)N(CC4CCCO4)C3=O)c3ccccc32)c1` (stereo not drawn), the inhibition is -5.35% (inactive).

As to `COc1ccc(NC(=O)CN2C(=O)/C(=C3\SC(=S)N(CCC(=O)O)C3=O)c3ccccc32)cc1`, the inhibition was 2.68% (inactive).

`CC(=O)N1C(=S)NC(=O)/C1=C1/C(=O)N(CC(=O)Nc2cccc(C)c2)c2ccccc21`: the inhibition was -2.91% (inactive).

Consider `CCN1C(=O)C(=O)N(CC(=O)Nc2cccc(C(F)(F)F)c2)C1=O`, for which the inhibition was 6.2% (inactive).

On to `O=C(CN1C(=O)/C(=C2\SC(=S)N(C3CCS(=O)(=O)C3)C2=O)c2ccccc21)Nc1ccccc1` (stereo not drawn), for which the inhibition was -1.82% (inactive).

For the compound `O=C(CN1C(=O)CNC1=O)Nc1cccc(C(F)(F)F)c1`, the inhibition was -1.61% (inactive).

As for `CCO[C@H]1OC(C(=O)O)=C[C@@H](c2cn(C(C)=O)c3ccccc23)[C@@H]1CCCO`, the inhibition was -0.8% (inactive).

In the case of `Cc1ccccc1C(=O)NCCNC(=O)c1ccccn1`, the inhibition is 4.99% (inactive).

With `O=C(CSc1ccc(F)cc1)Nc1ccc(N2CCOCC2)c(Cl)c1`, the inhibition was -4.54% (inactive).

With `CC(=O)N1CCN(CC(=O)Nc2ccccc2C(=O)NCc2ccc(C)cc2)CC1`, the inhibition was -0.89% (inactive).

As to `Cc1ccc(OCC(=O)OCC(=O)Nc2ccc3c(c2)OCO3)cc1C`, the inhibition is -3.82% (inactive).

Take `Cc1cc(C(=O)OCC(=O)NCc2ccc(Cl)cc2Cl)c(C)o1`: the inhibition is -0.73% (inactive).

`Clc1ccc(CN2CCSCC2)c(Cl)c1`: the inhibition is -3.29% (inactive). In addition, under setting [1], the inhibition turned out to be 2.1%.

For `C=C(C)c1cccc(C(C)(C)NC(=O)N2CCCC(C)C2)c1` (stereo not drawn), the inhibition was -4.84% (inactive).

Take `Cc1cc(=O)[nH]c(N/N=C/c2cc(C)n(CC(F)(F)F)c2C)n1`: the inhibition was 1.74% (inactive).

Turning to `CC1CCN(C(=S)c2cn(Cc3ccc(F)cc3)c3ccccc23)CC1`, the inhibition is -6.61% (inactive).

Regarding `COCCN(C(=O)c1csnn1)C(C(=O)NC(C)(C)C)c1cccc(OC)c1` (stereo not drawn), the inhibition was 0% (inactive).

`N#Cc1cc(N2CCCCC2)c([N+](=O)[O-])cc1C#N`: the inhibition was -5.36% (inactive).

`O=[N+]([O-])c1cc(F)c(N2CCCCC2)cc1N1CCOCC1`: the inhibition was -8.91% (inactive).

`O=C(NCc1ccccc1Cl)C(=O)NCC1OCCN1S(=O)(=O)c1ccc(F)cc1` (stereo not drawn): the inhibition is -4.82% (inactive).

Consider `CCc1ccc2c(c1)C(=O)C(=O)N2CCS(=O)(=O)c1ccccc1`, for which the inhibition was -11.6% (inactive).

With `COc1cccc(/C=C2/SC(=S)N(CCCC(=O)Nc3ccc(O)cc3)C2=O)c1`, the inhibition was -5.15% (inactive).

With `O=C(O)C(Cc1ccccc1)N1C(=O)/C(=C/c2cccnc2)SC1=S` (stereo not drawn), the inhibition is 8.37% (inactive).

Consider `O=C(O)C(Cc1ccccc1)N1C(=O)/C(=C/c2ccccc2)SC1=S` (stereo not drawn), for which the inhibition is 15.5% (inactive).

Consider `COc1ccc(/C=C2\SC(=S)N(C(Cc3ccccc3)C(=O)O)C2=O)cc1` (stereo not drawn), for which the inhibition was 20.7% (inactive).

Turning to `COc1cc2c(=O)[nH]c3cc([N+](=O)[O-])ccc3c2cc1[N+](=O)[O-]`, the inhibition is 8.05% (inactive).

For the compound `CCC(=O)Nc1nnc(Cc2ccccc2)s1`, the inhibition was 1.61% (inactive).

Consider `CCN(CC)CCN1C(=O)C(=O)/C(=C(/O)c2ccc(S(=O)(=O)N3CCOCC3)cc2)C1c1ccc(Cl)cc1` (stereo not drawn), for which the inhibition was -6.64% (inactive).

Turning to `COc1ccccc1NS(=O)(=O)c1cccs1`, the inhibition is 0% (inactive).

For `O=S(=O)(Nc1cccc2ccccc12)c1cccs1`, the inhibition is -1.29% (inactive).

With `O=C(CN1C(=O)/C(=C\c2cccc(Br)c2)Oc2ccccc21)NCCCN1CCOCC1`, the inhibition was 0.88% (inactive).

For the compound `O=C(CN1C(=O)/C(=C/c2cccc(Br)c2)SC1=S)N1CCCC1`, the inhibition was -5.1% (inactive).

Consider `O/N=C/c1cc(Br)ccc1OCc1ccccc1F`, for which the inhibition was 8.73% (inactive).

`O=C1/C(=C\c2cccc([N+](=O)[O-])c2O)SC(=S)N1Cc1ccccc1`: the inhibition was 32.5% (inactive).

For `O=C(CCCN1C(=O)/C(=C/c2ccccc2Cl)SC1=S)NNC(=O)c1ccccc1`, the inhibition was 8.33% (inactive).

Take `Cc1cc(NC(=O)CN2C(=O)/C(=C/c3ccccc3F)SC2=S)no1`: the inhibition was 2.68% (inactive).

As for `CCN1C(=O)C(=Cc2cccc(OC)c2Oc2ccc([N+](=O)[O-])cc2[N+](=O)[O-])SC1=S`, the inhibition is -1.31% (inactive).

On to `CN1CCN(c2ccc(NS(=O)(=O)c3ccc(Cl)cc3)cn2)CC1`, for which the inhibition was -7.03% (inactive).

Turning to `Cc1nnc(NC(=O)CC23CC4CC(CC(C4)C2)C3)s1`, the inhibition was -6.26% (inactive).

Regarding `O=C(Nc1ccc2c(c1)OCO2)C1CCN(S(=O)(=O)c2cccc3cccnc23)CC1`, the inhibition was 2.93% (inactive).

As to `CCCOc1ccc(/C=C/C(=O)OCC(=O)N(C)c2c(N)n(Cc3ccccc3)c(=O)[nH]c2=O)cc1OCC`, the inhibition was 3.69% (inactive).

Regarding `CC(C)N(O)C(=O)NC(C)(C)C`, the inhibition was 0% (inactive).

For the compound `COc1ccc(NC2=CC(=O)N(C)C2=O)cc1`, the inhibition is -10.2% (inactive).

Turning to `COc1ccc(C(=O)Nc2cccc(-c3ccc4nncn4n3)c2)cc1OC`, the inhibition was 2.3% (inactive).

For `Cc1c(N=C/C=C2\N(C)c3ccccc3C2(C)C)c(=O)n(-c2ccccc2)n1C`, the inhibition was -3.46% (inactive).

In the case of `CCc1cc(=O)oc2c3c(cc(OCC(=O)NCCCn4ccnc4)c12)OC(C)(C)CC3`, the inhibition is -1.45% (inactive).

As to `OCC[C@H]1C[C@H](O)[C@@H](O)[C@]2(OCCc3ccccc32)O1`, the inhibition is -1.2% (inactive).

Regarding `CCOc1cc(CNc2ccc(S(N)(=O)=O)cc2)cc(Cl)c1OC`, the inhibition is 3.64% (inactive).

On to `CCOc1c(Cl)cc(CNc2ccc(S(N)(=O)=O)cc2)cc1OC`, for which the inhibition is -1.46% (inactive).

As for `CCOc1c(Br)cc(CNc2ccc(N3CCOCC3)cc2)cc1OC`, the inhibition was 70.4% (inactive).

Take `COc1cc(CNc2ccc(N3CCCC3)cc2)ccc1OCc1ccccc1`: the inhibition is 12.3% (inactive).

As for `COc1cc(CNc2ccc(S(N)(=O)=O)cc2)ccc1OCc1ccccc1F`, the inhibition is -6.36% (inactive).

As for `COc1cc(CNc2ccc(N3CCCC3)cc2)cc(Cl)c1OC`, the inhibition was 13.9% (inactive).

Regarding `Cc1nn(C)c(Cl)c1CN1CCCC(CCC(=O)NCc2ccccc2F)C1` (stereo not drawn), the inhibition was 0% (inactive).

For `CCN1C(=O)[C@@H]2[C@@H](c3ccc(-c4ccc(OC)cc4)c(OC)c3)N3CCCC[C@@]3(C(=O)OC)[C@@H]2C1=O`, the inhibition was 17.5% (inactive).

In the case of `CCN1CCN(C(=O)CCc2nnc(CCc3c[nH]c4ccccc34)o2)[C@@H](C)C1=O`, the inhibition was -13.8% (inactive).

As to `CN(C(=O)CSc1nnc(-c2cccnc2)n1-c1ccccc1F)C1CCS(=O)(=O)C1` (stereo not drawn), the inhibition is 5.09% (inactive).

For the compound `CC(=O)C1=C(c2ccc(Br)cc2)C(=O)c2ccccc2C1=O`, the inhibition was 35% (inactive).

Take `O=C(C1=C(c2ccccc2)C(=O)c2ccccc2C1=O)c1ccccc1`: the inhibition was 3.59% (inactive).

As to `Nc1ccc(NC(=O)c2ccccc2)c2c1C(=O)c1ccccc1C2=O`, the inhibition was 3.24% (inactive).

As to `Cc1cc(C)cc(NC2=C(N)C(=O)c3ccccc3C2=O)c1`, the inhibition was 13% (inactive).

On to `Nc1ccccc1NC(=O)c1ccccc1`, for which the inhibition was 3.27% (inactive).

With `COc1cc(NS(=O)(=O)c2ccc(C)cc2)c2c(c1N)C(=O)c1ccccc1C2=O`, the inhibition was 9.7% (inactive).

With `O=C(NCCc1nc2ccccc2[nH]1)/C(=C/c1ccc2c(c1)OCO2)NC(=O)c1ccc(Cl)cc1Cl`, the inhibition is -5.82% (inactive).

Turning to `CCCCNC(=O)COC(=O)c1c2c(nc3ccccc13)CCC2`, the inhibition was 4.4% (inactive).

Regarding `Cn1ccnc1C1CCCCN1C(=O)c1cc(COc2ccc(F)cc2F)on1` (stereo not drawn), the inhibition is 1.47% (inactive).

For the compound `Cc1cccc(C)c1N1C(=O)C(Cl)=C(N2CCCC2)C1=O`, the inhibition is -10.8% (inactive).

In the case of `CN(C)C1=C(Cl)C(=O)N(c2ccc(Cl)c(Cl)c2)C1=O`, the inhibition is 26.8% (inactive).

For `Cc1ccc(N2C(=O)C(Cl)=C(N3CCCCCC3)C2=O)cc1`, the inhibition was -6.21% (inactive).

For `O=C1C(Cl)=C(N2CCN(Cc3ccccc3)CC2)C(=O)N1c1ccccc1`, the inhibition was 67.7% (inactive).

Consider `O=C1C(Cl)=C(N2CCOCC2)C(=O)N1CCc1ccccc1`, for which the inhibition was -0.8% (inactive).

Take `CN1CCN(C2=C(Cl)C(=O)N(c3ccc(Cl)cc3)C2=O)CC1`: the inhibition is 14.2% (inactive).

As for `CC(C)c1ccc(S(=O)(=O)Nc2ccc(N3CCOCC3)cc2)cc1`, the inhibition is -9.76% (inactive).

Take `O=C(Nc1cccc(-n2cccn2)c1)C1CCCN(Cc2cc3ccccc3[nH]2)C1` (stereo not drawn): the inhibition is -16.8% (inactive).

Regarding `COc1ccc(N2CCN(C3CCCN(C(=O)CN4CCCC4=O)C3)CC2)cc1` (stereo not drawn), the inhibition is -4.52% (inactive).

For `COCCCN1Cc2cccc(C(=O)O)c2C1=O`, the inhibition was -4.84% (inactive).

Consider `O=C(CCCc1nc(-c2ccc(Cl)cc2)no1)NCC1CCCO1` (stereo not drawn), for which the inhibition was 1.63% (inactive).

Turning to `CC1(C)CC(=O)C(C2=NC3(CCCCC3)Cc3ccccc32)=C(O)C1`, the inhibition was 2.33% (inactive).

For `C=C(C1=CCN(S(=O)C(C)(C)C)[C@@H]1CCO)c1ccccc1` (stereo partly drawn), the inhibition was 0.33% (inactive). Also, the inhibition under setting [1] was -2.42%.

As for `COc1ccc(/C=C(\C#N)C(=O)Nc2cc(S(=O)(=O)N3CCOCC3)ccc2N2CCCC2)cc1`, the inhibition is -4.53% (inactive).

With `COc1ccc(-c2nc(-c3ccccn3)no2)cc1`, the inhibition was -2.71% (inactive).

Turning to `COC(=O)c1ccccc1N(C)S(C)(=O)=O`, the inhibition is -6.11% (inactive).

`COc1ccccc1N1CCN(CCNC(=O)Nc2cccc(C)c2C)CC1`: the inhibition is -5.61% (inactive).

`Cc1ccccc1NC(=O)c1cccc(N2C(=O)C3CCCCC3C2=O)c1` (stereo not drawn): the inhibition is -9.97% (inactive).

In the case of `CN(C1CCCCC1)S(=O)(=O)c1ccc(S(=O)(=O)N2CCN(C(=O)c3ccccc3F)CC2)cc1`, the inhibition was -5.65% (inactive).
